The values that follow come from PubChem BioAssay (NCATS).

Values joined by “and” are separate entries in the source; they are usually repeats but may differ in a detail not shown here. Equal values may be shown once. A number with no mark means an inactive call. Records with an inconclusive call do not appear. Active and inactive are the calls of the source. Unless noted, calls follow the shape of the dose curve; as a rule, active = well fitted curve in either direction with a large enough effect (not every such curve was filed as active); inconclusive = small, poorly fitted or top-dose-only effect, or another doubt; inactive = flat fitted curve, though single readings scatter.

The nature of experiment [1]: AP1 Signaling Pathway (AID 357).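 Also: ME-180 reporter cells stimulated with EGF at its EC50 level; % is scaled to controls: 0 for no effect and ±100 for the full control effect.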 A digest of the protocol: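 In this screen, ME-180 cells in Opti-MEM with 0.5% dialyzed FBS received EC50 EGF and compound titrations for 5 h. AP-1 reporter beta-lactamase was detected via CCF4 ratio, giving AC50 for positive and negative modulators.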
Experiment [2] has as its target Cytochrome P450 1A2 (Homo sapiens) (UniProt P05177). Briefly: p450-cyp1a2 (AID 410; calls by dose curve; also: potency is read from the fitted curve at half-maximal effect;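 as to activity change, negative = inhibition: -100% = full effect of reference inhibitor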). A digest of the protocol: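 20nM CYP1A2 with 100uM Luciferin-ME (at Km) in 100mM KPO4; compound preincubated 10 min, NADPH regeneration added, 60 min at room temperature. Luciferin quantified by luminescence after detection reagent; normalized to 57 uM furafylline.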
Experiment [3] in a line: Cell Viability - BJ (AID 421; calls by dose curve;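 also: potency is read from the fitted curve at half-maximal effect; cells exposed to compound for 40 hours at 37 °C before readout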). The settings on record: BJ fibroblast viability, qHTS. In short, it runs like this:
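Quantitative HTS: ATP depletion in BJ cells after 40 hr compound exposure in complete culture medium, detected with CellTiter-Glo; AC50 from standard Hill fits.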

Experiment [4] can be described thus: Cell Viability - Jurkat (AID 426;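 active = dose-dependent loss of cell ATP signal giving a full or clear fitted curve, ranked by lower potency value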; also: potency is read from the fitted curve at half-maximal effect). The settings on record: qHTS. In short, it runs like this: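 Jurkat (Clone E6-1) cells, 5000/well in complete medium, exposed to compounds for 40 hr at 37C; intracellular ATP measured by CellTiter-Glo luminescence after 20 min at room temperature. AC50 from Hill fits.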
Experiment [5] is described as follows: Cell Viability - Hek293 (AID 427;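 active = compounds whose dose-response curve shows a full or clear partial loss of cell viability, called from curve shape rather than a numeric limit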;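 also: potency is read from the fitted curve at half-maximal effect; cells exposed to compound for 40 hours at 37 °C before reading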). The note with it: qHTS. A digest of the protocol: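 AC50 values derive from Hill-modelled concentration-response of ATP-based luminescence, normalized between DMSO-only and 100 uM tamoxifen controls. Cells were exposed in complete culture medium for 40 hr at 37 °C before detection.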
The nature of experiment [6]: Cell Viability - HepG2 (AID 433; calls by dose curve;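 also: potency is read from the fitted curve at half-maximal effect; potency for ATP loss meaning cytotoxicity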). The note with it: qHTS. In short, it runs like this:
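In this qHTS format, a 40 h, 37 °C compound incubation of HepG2 cells in complete medium precedes a 20 min CellTiter-Glo step at room temperature. Tamoxifen and doxorubicin serve as positive controls; Hill-equation fits yield AC50.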

The nature of experiment [7]: Cell Viability - MRC5 (AID 434; calls by dose curve;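 also: potency is read from the fitted curve at half-maximal effect; potency reflects cytotoxicity seen as loss of intracellular ATP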). The settings on record: MRC5 lung fibroblast viability, qHTS. In short, it runs like this:
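MRC5 normal human lung fibroblasts, 1500 cells/well, exposed to compound for 40 hr at 37 C. Cellular ATP was read by CellTiter-Glo luminescence; data normalized to DMSO and 100 uM tamoxifen, with AC50 from Hill fits.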

A short description of experiment [8]: Cell Viability - SK-N-SH (AID 435; calls by dose curve;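 also: potency is read from the fitted curve at half-maximal effect; compound exposure lasted 40 h at 37 °C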). The note with it: SK-N-SH neuroblastoma cell viability qHTS. A digest of the protocol:
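Human neuroblastoma line, 40 h exposure at 37 °C, ATP quantified via luciferase luminescence; DMSO and 100 uM tamoxifen define 0 and 100% inhibition for AC50 fitting.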

Experiment [9] can be described thus: NFAT Signaling Pathway (AID 444).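 Also: carbachol stimulus at about its EC50 of 1 µM final; % is scaled to controls: 0 for no effect and ±100 for the full control effect.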 In short, it runs like this:
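Jurkat cells with NFAT-driven β-lactamase reporter and co-expressed M1 receptor, stimulated with carbachol (final 1 uM, ~EC50), compound titration, 5 h at 37 °C. CCF4 loaded 1 h at RT; 460/530 nm ratio gave %activity and AC50.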

Experiment [10] is described as follows: Stat Signaling Pathway (AID 446).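 Also: ME-180 cervical cancer cells given 40 pM IL-6 alongside compound; SIE-controlled beta-lactamase reporter measured as 460/530 nm FRET emission ratio; % is scaled to controls: 0 for no effect and ±100 for the full control effect.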 The settings on record: ME-180 (cervical carcinoma) SIE beta-lactamase reporter, IL-6 stimulated, 5 h. In short, it runs like this:
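IL-6/STAT signaling read in ME-180 cells via an SIE beta-lactamase reporter. Stimulus was 40 pM IL-6 (its AC50) for 5 hrs, so both activation and inhibition register.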

For experiment [11], the target named is Glucocorticoid receptor (Homo sapiens) (UniProt P04150). Kind of experiment: GR-GFP Redistribution (AID 450;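 active = compounds whose dose series gives a full or clear partial fitted curve of increased nuclear translocation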; also: potency is read from the fitted curve at half-maximal effect). The settings on record: U2OS GR-GFP nuclear translocation, laser cytometry, 2 h.
Glucocorticoid receptor (Homo sapiens), sequence (P04150 whole entry, looked up, the tested form may be a part): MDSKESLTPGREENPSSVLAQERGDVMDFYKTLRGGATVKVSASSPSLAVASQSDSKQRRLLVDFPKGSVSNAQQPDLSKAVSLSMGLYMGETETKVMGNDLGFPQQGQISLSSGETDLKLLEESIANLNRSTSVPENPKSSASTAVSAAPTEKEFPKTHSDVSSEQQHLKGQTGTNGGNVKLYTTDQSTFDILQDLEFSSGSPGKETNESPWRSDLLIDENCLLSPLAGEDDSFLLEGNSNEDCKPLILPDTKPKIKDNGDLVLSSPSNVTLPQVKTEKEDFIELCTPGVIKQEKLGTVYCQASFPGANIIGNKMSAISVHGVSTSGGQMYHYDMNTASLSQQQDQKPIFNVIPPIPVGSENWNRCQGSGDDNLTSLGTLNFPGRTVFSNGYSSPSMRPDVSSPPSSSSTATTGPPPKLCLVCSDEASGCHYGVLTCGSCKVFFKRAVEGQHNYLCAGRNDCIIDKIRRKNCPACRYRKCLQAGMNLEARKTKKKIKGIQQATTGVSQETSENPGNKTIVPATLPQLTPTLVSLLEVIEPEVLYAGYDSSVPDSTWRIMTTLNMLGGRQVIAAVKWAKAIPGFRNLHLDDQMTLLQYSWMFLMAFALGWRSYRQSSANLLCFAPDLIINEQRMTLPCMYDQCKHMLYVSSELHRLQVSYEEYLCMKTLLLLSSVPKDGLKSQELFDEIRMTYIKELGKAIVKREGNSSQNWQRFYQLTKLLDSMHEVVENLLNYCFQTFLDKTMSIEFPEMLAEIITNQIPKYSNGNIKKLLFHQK
The target is the same in experiment [12]. Kind of experiment: GR-EFC Redistribution (AID 451; calls by dose curve; also: potency is read from the fitted curve at half-maximal effect). The settings on record: CHO-K1 GR-EFC translocation, beta-gal luminescence, 2 h. A digest of the protocol: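 CHO-K1 cells expressing nuclear EA and GR-ED fragments of b-gal; compounds titrated up to 46 uM final, 2 h at 37 C. GR nuclear translocation read as complemented b-gal luminescence after 1 h RT detection.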

Experiment [13] has as its target Mitogen-activated protein kinase 10 (Mus musculus) (UniProt Q61831). Kind of experiment: JNK3 AlphaScreen Assay (AID 530).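 Also: kinase came from lysate of stimulated human HepG2 cells; signal reports phosphorylation of biotinylated GST-cJun 1-79 at Ser73 with 10 µM ATP; % is scaled to controls: 0 for no effect and ±100 for the full control effect.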 A digest of the protocol: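 Pre-activated (IL-1β/TNFα) JNK3 in HepG2 lysates phosphorylates biotin-GST-cJun(1-79), 10 uM ATP; anti-phospho-cJun(Ser73) AlphaScreen read at room temperature, pH 7.6 Tris buffer. Compounds pre-incubated 15 min as titrations.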

Experiment [14] in a line: Cell Viability - N2a (AID 540; active = well fitted curve in the direction sought with a large enough effect; an effect the other way counts as inactive or inconclusive;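 also: plate controls were DMSO alone for no effect and tamoxifen control for full effect; nearly all actives have a fitted effect of over 45% in size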). The note with it: N2a mouse neuroblastoma cell viability; activity change, negative = cytotoxicity: at 92.2 µM (top of the series). In short, it runs like this:
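Mouse neuroblastoma N2a cells, 1500/well, exposed to compounds 40 h at 37 °C in complete medium. Viability measured as cellular ATP by CellTiter-Glo luminescence; AC50 from Hill fits of concentration-response.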

Experiment [15] is described as follows: Cell Viability - HUV-EC-C (AID 542; active = well fitted curve in the direction sought with a large enough effect; an effect the other way counts as inactive or inconclusive; also: nearly all actives have a fitted effect of over 35% in size; also: potency is read from the fitted curve at half-maximal effect). A digest of the protocol: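 HUV-EC-C human vascular endothelial cells, 1000/well, exposed to compound for 40 hr at 37 °C in complete medium. Intracellular ATP was read by CellTiter-Glo luminescence. AC50 came from Hill-equation fits of concentration-response data.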
The nature of experiment [16]: Cell Viability - SH-SY5Y (AID 544; active = well fitted curve in the direction sought with a large enough effect; an effect the other way counts as inactive or inconclusive;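 also: 0% = DMSO alone and -100% = 100 µM tamoxifen; nearly all actives have a fitted effect of over 55% in size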). The note with it: SH-SY5Y neuroblastoma cell viability; viability change, negative = cytotoxic: at 92.2 µM (top of the series). A digest of the protocol:
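SH-SY5Y human neuroblastoma cells (1500/well) incubated 5 h, then compound-treated 40 h at 37 °C in complete medium. Viability read as intracellular ATP by CellTiter-Glo luminescence after 20 min; AC50 from Hill-equation fits of qHTS concentration-response.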

Experiment [17] can be described thus: Cell Viability - Renal Proximal Tubule (AID 545; active = well fitted curve in the direction sought with a large enough effect; an effect the other way counts as inactive or inconclusive;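 also: 0% = DMSO only and -100% = 100 µM tamoxifen; nearly all actives have a fitted effect of over 40% in size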). The note with it: renal proximal tubule cells viability, primary cells of rat origin; activity change, negative = cytotoxicity: at 91.7 µM (top of the series). In short, it runs like this: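 In this qHTS format, normal rat kidney-derived proximal tubule cells in complete culture medium receive compound titrations, then sit 40 hours at 37 °C before luciferase-based ATP quantitation; potency is reported as AC50 from concentration-response curves.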

Experiment [18] can be described thus: Cell Viability - H-4-II-E (AID 543; active = well fitted curve in the direction sought with a large enough effect; an effect the other way counts as inactive or inconclusive; also: nearly all actives have a fitted effect of over 35% in size; also: potency is read from the fitted curve at half-maximal effect). In short, it runs like this: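 Rat hepatoma H-4-II-E cells, 1500 per well, treated 40 h at 37 °C in complete medium. Cellular ATP read by CellTiter-Glo luminescence; AC50 from Hill fits of concentration-response.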
Experiment [19] addresses Lysosomal acid glucosylceramidase (Homo sapiens) (UniProt P04062). Kind of experiment: Glucocerebrosidase-p2 (AID 348; in the data active = potency below about 10 µM; also: potency is read from the fitted curve at half-maximal effect). The note with it: purified GBA, blue fluorogenic substrate, 40 min. In short, it runs like this: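 Compounds titrated from 0.6 nM upwards against 0.2 nM enzyme in pH 5.9 citric acid/KH2PO4, taurocholate, tween-20; blue fluorogenic substrate 80 uM, 40 min room temperature, stopped and read Ex 365/Em 440 for AC50.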

Cytochrome P450 1A2 (Homo sapiens), sequence (P05177 whole entry, looked up): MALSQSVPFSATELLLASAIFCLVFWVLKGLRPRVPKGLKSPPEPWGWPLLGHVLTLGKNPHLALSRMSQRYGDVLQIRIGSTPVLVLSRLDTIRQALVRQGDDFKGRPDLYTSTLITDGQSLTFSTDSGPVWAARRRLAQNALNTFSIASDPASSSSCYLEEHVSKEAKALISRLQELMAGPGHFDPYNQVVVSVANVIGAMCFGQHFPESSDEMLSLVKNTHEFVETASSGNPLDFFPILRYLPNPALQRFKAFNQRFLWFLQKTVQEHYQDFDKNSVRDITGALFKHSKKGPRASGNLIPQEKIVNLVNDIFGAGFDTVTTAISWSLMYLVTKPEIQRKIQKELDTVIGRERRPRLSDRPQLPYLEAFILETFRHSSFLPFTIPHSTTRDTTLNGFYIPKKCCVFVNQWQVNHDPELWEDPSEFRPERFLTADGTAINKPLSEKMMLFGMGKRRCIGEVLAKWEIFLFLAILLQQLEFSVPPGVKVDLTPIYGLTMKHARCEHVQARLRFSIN
Lysosomal acid glucosylceramidase (Homo sapiens), sequence (P04062 whole entry, looked up): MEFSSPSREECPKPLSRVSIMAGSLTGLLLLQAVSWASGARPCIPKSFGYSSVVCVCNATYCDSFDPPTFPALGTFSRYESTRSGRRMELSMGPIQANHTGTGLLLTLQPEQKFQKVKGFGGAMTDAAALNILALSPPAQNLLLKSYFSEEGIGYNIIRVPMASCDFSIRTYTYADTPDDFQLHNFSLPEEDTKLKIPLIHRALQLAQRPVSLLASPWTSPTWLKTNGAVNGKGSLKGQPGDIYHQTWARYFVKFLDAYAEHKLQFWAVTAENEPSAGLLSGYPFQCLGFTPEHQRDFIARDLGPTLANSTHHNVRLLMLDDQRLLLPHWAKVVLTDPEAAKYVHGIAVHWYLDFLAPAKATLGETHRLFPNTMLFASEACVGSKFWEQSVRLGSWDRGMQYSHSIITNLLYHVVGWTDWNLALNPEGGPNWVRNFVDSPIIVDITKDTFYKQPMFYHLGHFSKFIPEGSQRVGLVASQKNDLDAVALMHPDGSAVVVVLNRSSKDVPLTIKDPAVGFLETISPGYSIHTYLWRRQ

As to `O=c1c(-c2ccc(O)cc2)coc2cc(O)ccc12`, the compound was called inactive in [1], in [9] and in experiment [13]. Further, the Potency was 15.8 µM (active) in experiment [2]; more than 92 µM in experiment [3]; more than 92 µM in [4]; more than 92 µM in experiment [5]; more than 92 µM in experiment [6]; more than 92 µM in [7]. The Potency in experiment [8] is more than 92 µM; in experiment [11], more than 46 µM; in experiment [12], more than 46 µM. The activity, negative = inhibition in experiment [10] (at 38 µM (top of the series)) was -22%. Moreover, the Potency entry in experiment [14], in experiment [15], in experiment [16] and in experiment [17] was “inactive” each time.

As for `CCN1CCC[C@H]1CNC(=O)c1cc(S(N)(=O)=O)ccc1OC`, the compound was called inactive in experiment [1], in experiment [9] and in [13]. Besides, the Potency result in experiment [2] was “inactive”. In experiment [10] (at 17.2 µM (top of the series)), the activity, negative = inhibition is 8.96%. Besides, the Potency in experiment [11] was > 20.6 µM and > 46 µM; in experiment [12], > 20.6 µM and > 46 µM.

As for `C[N+](C)(C)CC(=O)O`, the outcome in experiment [1], in experiment [9] and in experiment [13] was inactive. Also, the Potency result in [2] is “inactive”. For the same compound, in experiment [10] (at 38 µM (top of the series)), the activity, negative = inhibition is -8.86%.

On to `CC(=O)CCCCn1c(=O)c2c(ncn2C)n(C)c1=O`, for which the compound was classed as inactive in experiment [1], in experiment [9] and in experiment [13]. For the same compound, the Potency in [2] was 31.6 µM (active) and 12.6 µM (active); in experiment [11] it was > 46 µM and > 20.6 µM; in [12], > 46 µM and > 20.6 µM. The activity, negative = inhibition in [10] (at 17.2 µM (top of the series)) is -10.5%; in experiment [10] (at 38 µM (top of the series)), 9.49%.

For `CCN(CC)CCNC(=O)c1ccc(N)cc1`, the compound was called inactive in experiment [1], in [9] and in experiment [13]. Further, the activity, negative = inhibition was 5.34% and 0.638% in [10] (at 17.2 µM (top of the series)); 3.95% in experiment [10] (at 38 µM (top of the series)).

In the case of `CC/C(=C(\c1ccccc1)c1ccc(OCCN(C)C)cc1)c1ccccc1`, the result in experiment [1], in experiment [9] and in [13] was inactive. For the same compound, the Potency in experiment [4] was 31.5 µM (active); in experiment [6], 46.2 µM (active); in experiment [7] it was 60.3 µM (active); in experiment [8], 49.1 µM (active); in experiment [11] it was > 46 µM and > 20.6 µM; in [12] it was > 46 µM and > 20.6 µM. The Potency in experiment [15] and in experiment [18] was 50.1 µM (active) throughout. For the same compound, the activity, negative = inhibition in experiment [10] (at 17.2 µM (top of the series)) was 14.2%; in [10] (at 38 µM (top of the series)), 2.62%. The activity change, negative = cytotoxicity in experiment [14] was -117% (active); in [17] it was -109% (active). Further, the viability change, negative = cytotoxic in experiment [16] was -99.3% (active).

`CCN(CC)C(=O)c1ccc(O)c(OC)c1`: the compound was classed as inactive in [1], in [9] and in experiment [13]. Moreover, the Potency in experiment [2] was 12.6 µM (active); in [11], > 46 µM and > 20.6 µM; in experiment [12], > 46 µM and > 20.6 µM. Besides, the activity, negative = inhibition in [10] (at 17.2 µM (top of the series)) is 4.07% and -1.09%; in experiment [10] (at 38 µM (top of the series)), -11.7%.

Take `c1cc(-c2sc(-c3ccncc3)c(-c3ccncc3)c2-c2ccncc2)ccn1`: the Potency in experiment [19] is more than 11.4 µM; in experiment [2], 3.16 µM (active); in [11] it was more than 46 µM; in experiment [12] it was more than 9.22 µM. Moreover, the outcome in experiment [1] and in experiment [9] was inactive. Further, the activity, negative = inhibition in experiment [10] (at 7.69 µM (top of the series)) is 7.72%. Besides, in experiment [13], the activity change, negative = inhibition is -6.48% [at 11.4 µM].

With `O=C1NCC2(CCN(CCc3ccccc3)CC2)O1`, the call in [1], in [9] and in [13] was inactive. Also, the Potency result in experiment [2] was “inactive”. Also, the activity, negative = inhibition in [10] (at 17.2 µM (top of the series)) was 8.61%; in experiment [10] (at 38 µM (top of the series)) it was 4.62%. Further, the Potency in experiment [11] was > 46 µM and > 20.6 µM; in experiment [12] it was > 46 µM and > 20.6 µM.

With `C[C@@H](O)[C@H]1C(=O)N2C(C(=O)O)=C(S[C@@H]3CN[C@H](C(=O)N(C)C)C3)[C@H](C)[C@H]12`, the result in experiment [1], in [9] and in [13] was inactive. In addition, the Potency result in [2] was “inactive”. Besides, in experiment [10] (at 17.2 µM (top of the series)), the activity, negative = inhibition was -18.6%. In addition, the Potency in experiment [11] and in experiment [12] was more than 20.6 µM in each case.

For `O=C(O)c1cc(O)c2c(c1)C(=O)c1cccc(O)c1C2=O`, the result in experiment [1], in experiment [9] and in experiment [13] was inactive. In addition, the Potency in [3] was more than 92 µM; in [7], more than 92 µM; in [11], more than 20.6 µM. Besides, in [10] (at 17.2 µM (top of the series)), the activity, negative = inhibition is 11.9%. Also, the Potency result in experiment [15], in experiment [18], in experiment [16] and in [17] was “inactive” in each case.
